# From PubChem BioAssay
# BoNT F protease = inhibitors of Botulinum neurotoxin F light chain protease | Multiplex microsphere protease cleavage assay, flow cytometry | inhibition, % at 10 µM | actives 0.22% (n = 360,000); in the data active means inhibition above about 35%, passing the limit was not always enough; inconclusive means no clear call, values can overlap the other calls
# BoNT A protease = BoNT A light chain protease inhibition. multiplex microsphere protease substrate cleavage, flow cytometry. inhibition, % at 10 µM. actives 0.17% (n = 360,000)
# Anthrax LF prot = blocks Bacillus anthracis lethal factor protease | multiplex microsphere protease cleavage assay, LF | P15917 | AID 588501 | actives 0.12% (n = 360,000) | inhibition, % at 10 µM
# MazF activator = increases E. coli MazEF RNase cleavage of RNA. actives 0.32% (n = 350,000). activation, % at 20 µM. P0AE70. FAM/BHQ RNA-DNA oligo cleavage fluorescence, 5 h. AID 504720; in the data active means activation above about 50%
# Target sequence (P0AE70 whole entry, looked up): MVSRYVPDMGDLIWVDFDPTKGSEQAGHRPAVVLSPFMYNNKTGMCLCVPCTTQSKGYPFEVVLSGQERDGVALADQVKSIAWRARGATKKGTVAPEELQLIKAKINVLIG
# Autofluor counter = flagged as autofluorescent in microsphere protease counterscreen; actives 3.1% (n = 360,000); fluorescence intensity (no concentration beside the values); compound autofluorescence counterscreen, microsphere flow cytometry; stronger effect = higher value; AID 624483; in the data active means fluorescence intensity above about 16000; inconclusive means no clear call, values can overlap the other calls
# Numbers stand for hits; n = inactive; u = inconclusive; x = no result given. Shown are actives, neighbours in structure and some others; about 3.7% of the full set was active somewhere. Unless noted, no stated cut-off is given here; in the data, active means inhibition above about 30%; inconclusive means no clear call, values can overlap the other calls; inactive means below that.
SMILES,BoNT F protease,BoNT A protease,Anthrax LF prot,MazF activator,Autofluor counter
CCCOc1ccccc1Nc1nnc(C)c(=O)[nH]1,n,n,n,n,21083
CCSCCNC(=O)c1cc(-n2cnnc2)ccc1Cl,n,u,n,n,21120
C=CCn1c(=NC(=O)c2ccc(S(=O)(=O)N3CCCc4ccccc43)cc2)sc2cc(S(N)(=O)=O)ccc21,n,n,37.2,n,n
N/C(=N\OC(=O)Cc1ccc(-c2ccccc2)cc1)c1cccc([N+](=O)[O-])c1,n,n,n,n,16257
CCOC(=O)C1=CCN(S(=O)(=O)c2ccc(C)cc2)C1c1ccc(C(C)C)cc1 (stereo unspecified),n,n,n,x,n
c1ccc2c(-c3ccc4nncn4c3)cncc2c1,n,n,n,x,n
CCCCn1nnnc1C1(C)CCC(=O)N1C1CC1 (stereo unspecified),n,n,n,x,n
CC1CCN(C(=O)c2ccccc2NC(=O)Nc2ccccc2)CC1,n,n,n,n,n
Cc1ccc(-n2c(O)c(/C=C3/C(c4ccccc4)=Nc4ccccc43)c(=O)[nH]c2=O)cc1,n,n,n,n,n
CCc1ccccc1OCC(=O)Nc1cc(S(=O)(=O)N(CC)CC)ccc1N1CCOCC1,n,n,n,n,n
COc1ccccc1N(Cc1cc(=O)[nH]c2ccccc12)C(=O)c1ccccc1,n,n,n,n,n
CCSc1ncnc2sc3c(c12)CCC3,n,n,n,n,20242
Cc1nc(NC(C)c2ccccc2)c2c3c(sc2n1)CCC3 (stereo unspecified),n,n,n,n,16604
CC1CCCCC1NC(=O)c1ccc(N2CCCC2=O)cc1 (stereo unspecified),n,u,n,n,22649
Cc1cccc(C)c1Cn1c(C)c(C(=O)NCc2ccc([N+](=O)[O-])cc2)sc1=O,n,n,n,x,n
Cc1ccc(-c2nnc(SCC(=O)NNC(=O)COc3cccc(C)c3)n2C)cc1,n,n,n,n,22497
COC(=O)N1CCCCC1c1cc(C(=O)Nc2ccc(OC)cc2C)no1 (stereo unspecified),n,n,n,x,n
N/C(=N\OC(=O)c1ccc(Br)cc1)c1ccccc1,n,n,n,n,25293
COc1cc(NC(=O)c2ccco2)c(OC)cc1NC(=O)CCC(=O)Nc1cc(C)ccc1C,n,n,n,n,20046
O=C(c1ccc(F)cc1)c1c[nH]c(C(=O)NCCCN2CCOCC2)c1,n,n,n,n,n
O=C1c2cccnc2C(O)N1C1CCCCC1 (stereo unspecified),n,n,n,n,23226
Cc1ccc(NC(=O)c2ccccc2)s1,n,n,n,n,24292
OCC[C@@H]1C[C@H](O)[C@@H](O)[C@]2(OCc3cc(Cl)ccc32)O1,n,n,n,x,n
CCOC(CCNC(=O)c1cn(C)c(=O)c2c1c1ccccc1n2C)OCC,89,n,69,n,n
CC(C(=O)N1CCc2ccccc21)N1CCN(S(=O)(=O)c2ccc3c(c2)OCCCO3)CC1 (stereo unspecified),n,n,n,n,n
SMILES,BoNT F protease,BoNT A protease,Anthrax LF prot,MazF activator,Autofluor counter
Cc1ccccc1CN1CCN(Cc2ccccc2C(F)(F)F)CC1,n,u,n,n,20858
CCN1CCCC1CN(Cc1cc2c(C)cc(C)cc2[nH]c1=O)C(=O)NC1CCCCC1 (stereo unspecified),n,n,n,58.8,n
CCN(CC)CCCN=Cc1c(O)n(CCc2ccc(F)cc2)c(=O)[nH]c1=O,n,n,n,n,n
CCOc1ccc(-c2noc(CCCC(N)=O)n2)cc1OC,n,n,n,n,22255
O=C(Nc1ccc(F)c(Cl)c1)C1Cc2c(-c3ccco3)ccnc2O1 (stereo unspecified),n,n,n,x,n
COc1ccc2nc(N3CCCC3)[nH]c2c1,n,u,n,n,24269
Cc1cc(C)cc(NC(=O)CSc2nc(=O)n(CCCN3CCOCC3)c3c2CCCC3)c1,n,n,n,n,n
Cn1c(NCCCN2CCOCC2)nc2c1c(=O)n(Cc1ccc(Cl)cc1Cl)c(=O)n2C,n,n,n,n,21423
Cn1c(=O)c(-c2ccccc2N)nc2ccccc21,n,n,n,n,20647
CCCCCCn1c2c(c(=N)c3c1CCC3)CCC2,n,u,n,n,22477
COc1ccc(Cl)cc1NC(=O)CN(C)C(=O)c1cc2c(s1)CCC(C)C2 (stereo unspecified),n,n,n,n,n
c1coc(-c2nc3nc4ccccc4nc3n2CC2CCCO2)c1 (stereo unspecified),n,n,n,n,22833
N#Cc1c2c(nc(N)c1-c1ccccc1)CCCCC2,n,n,n,n,n
COc1ccccc1-c1noc2c1C(=O)N(Cc1cn(Cc3ccccc3)nn1)CC2,n,n,n,x,n
CC(=O)Nc1cccc(-c2ccnc3c2CC(C(=O)Nc2cccc(N(C)C)c2)O3)c1 (stereo unspecified),n,n,n,x,n
